104 compounds from PubChem BioAssay AID560 (The Scripps Research Institute Molecular Screening Center, 2006) can be followed below.

Among all 65,000 compounds or so, about 980 (1.5%) were called active. Only a selection was taken, and actives are over-represented in it overall. A number with no mark means an inactive call.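 The calls were made as follows: active = activation above the mean of all tested compounds plus 3 SD (cut at about 49% in these data); inactive = the rest.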

This assay deals with Nuclear receptor ROR-alpha (Homo sapiens) (UniProt P35398). The assay can be described thus: RORA ligand-binding domain transcriptional activation – cell-based, luminescence, primary screen (AID 560).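 Also: 0% = DMSO-treated RORA cells and 100% = added signal equal to DMSO minus mock-transfected cells.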 The conditions noted are these: CHO-K1 Gal4-RORA LBD luciferase reporter, at 10 µM, active compounds read high, percent increase over mock-subtracted basal signal. On the technique in general: A reporter such as luciferase makes a cellular process visible.
Chain of Nuclear receptor ROR-alpha (Homo sapiens) (P35398 whole entry, looked up, the tested form may be a part): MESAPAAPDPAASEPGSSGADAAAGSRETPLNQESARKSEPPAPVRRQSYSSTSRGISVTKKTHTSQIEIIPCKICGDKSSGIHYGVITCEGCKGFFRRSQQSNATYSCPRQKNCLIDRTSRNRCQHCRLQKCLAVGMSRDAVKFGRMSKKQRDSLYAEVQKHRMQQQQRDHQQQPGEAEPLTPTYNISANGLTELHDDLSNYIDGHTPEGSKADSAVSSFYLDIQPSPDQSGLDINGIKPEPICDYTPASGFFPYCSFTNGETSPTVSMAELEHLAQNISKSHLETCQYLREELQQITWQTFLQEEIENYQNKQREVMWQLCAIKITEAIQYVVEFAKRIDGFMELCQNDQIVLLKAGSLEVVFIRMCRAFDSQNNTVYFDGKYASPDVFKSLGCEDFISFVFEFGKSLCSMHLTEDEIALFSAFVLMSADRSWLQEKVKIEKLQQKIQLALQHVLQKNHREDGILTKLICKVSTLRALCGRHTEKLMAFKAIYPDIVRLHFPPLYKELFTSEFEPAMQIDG
As for `CCN(CC)S(=O)(=O)c1cc(C(=O)Nc2ccccn2)ccc1C`, the activation is 59.6% (active).

With `C=CCSc1nc2ccccc2[nH]1`, the activation is 6.3%.

Turning to `CC(C)(C)NC(=O)Cn1nnc(-c2ccccc2Cl)n1`, the activation is 65.9% (active).

With `CCOc1cc(S(=O)(=O)NCc2ccc3c(c2)OCO3)ccc1F`, the activation was -24.1%.

With `CCN1C(=O)/C(=C\N2CCN(c3ccccc3)CC2)SC1=S`, the activation is -18%.

Regarding `O=C(CN1C(=O)COc2ccccc21)NCCN1CCc2ccccc2C1`, the activation was 20.9%.

In the case of `O=C(Nc1ccc(-c2nnc(-c3ccccc3)o2)cc1)c1ccc(Br)o1`, the activation was 9.1%.

On to `Cn1nnc2cc(C(=O)NCCC3=CCCCC3)ccc21`, for which the activation was 18.1%.

As for `O=c1oc2cc(O)ccc2cc1-c1ccc(F)cc1`, the activation is 61.8% (active).

For the compound `COc1ccccc1NC(=O)c1ccc(C)s1`, the activation is 48.9% (active).

For `Cc1ccc(CN2C(=O)CCC2C(=O)NCCCN2CCCCC2C)cc1` (centres undefined), the activation was 13.7%.

Consider `COc1ccccc1N1CCN(C(=O)c2cc(-c3ccc(Br)cc3)on2)CC1`, for which the activation is -2.4%.

Turning to `O=C1CCCC2=C1C(c1cccs1)n1nc(SCc3ccccc3)nc1N2` (centres undefined), the activation is -13.1%.

On to `O=C(c1cccs1)N1CCN(C(=O)N2CCOCC2)CC1`, for which the activation is 8.8%.

As for `CC(C)(C)c1ccc(C(=O)CSc2ncn[nH]2)cc1`, the activation is 54.2% (active).

With `N#Cc1nc(Cc2ccccc2)oc1NCCc1ccccc1`, the activation was 54.1% (active).

On to `O=C(c1cc(-c2ccccc2O)on1)N1CCCC1`, for which the activation was 18.2%.

For `O=C(Nc1ccon1)c1cccc(Cl)c1`, the activation is -2.3%.

Consider `COc1ccc(O)c(C(=O)c2cnc3onc(C(C)C)c3c2)c1`, for which the activation was 12.5%.

As to `Cn1c(CNC(=O)C(C)(C)C)nc2ccccc21`, the activation is 13.9%.

For `COc1ccc(N=Cc2c(O)[nH]c3ccccc23)cc1OC`, the activation was 55.7% (active).

As to `Fc1c(F)c(C(F)(F)F)c(F)c(F)c1N1CCN(c2ccc3nnc(C(F)(F)F)n3n2)CC1`, the activation was -6.8%.

In the case of `COc1ccc(C(=O)Nc2ccc3c(c2)OCO3)cc1OC`, the activation was 69.8% (active).

As to `COc1ccc(C(=O)Nc2nncs2)c(OC)c1`, the activation is 62.9% (active).

For the compound `COc1cccc(CNC(=O)C2CCN(S(=O)(=O)c3cccc4cccnc34)CC2)c1`, the activation is -6.7%.

With `O=C(Nc1nn(Cc2ccccc2F)cc1Br)c1cccs1`, the activation is -5.3%.

Regarding `COc1ccc(C2C(C(=O)Nc3ccccc3OC)=C(C)Nc3nnnn32)c(OC)c1` (centres undefined), the activation was 7.2%.

Take `CCN1C(=O)/C(=C2\SC(N3CCCCC3)=NC2=O)c2ccccc21`: the activation is 84.9% (active).

As for `CCOc1ccc(-c2nnc(-c3ccco3)o2)cc1`, the activation is -31.6%.

As to `CCC(=O)Oc1cccc(C(=O)Nc2ccc(-c3nnc(-c4ccco4)o3)cc2)c1`, the activation is 112% (active).

Regarding `CCOc1cc(C(=O)Nc2ncccn2)cc(OCC)c1OCC`, the activation is -3.1%.

As for `O=c1/c(=C/c2ccc(CNS(=O)(=O)c3ccccc3)o2)sc2n1CCN=2`, the activation was -17.5%.

As for `COC(=O)c1cccc(NC(=O)CN2CCC(NC(=O)c3cc(OC)c(OC)c(OC)c3)CC2)c1`, the activation is 17.2%.

As to `COCCCNC(=O)Cn1cc(C(=O)C2CC2)c2ccccc21`, the activation is 7.7%.

As to `COC(=O)c1c(NC(=O)c2cccs2)sc2c1CCCC2`, the activation was 19.4%.

Take `Cn1c(=O)n(CCc2ccccc2)c(=O)c2c1nc1n2CCCN1c1ccccc1`: the activation is 8.2%.

As for `COCc1nc2ccccc2n1Cc1ccccc1Br`, the activation is -6.2%.

Regarding `CN(Cc1ccccc1)Cc1ccccc1F`, the activation is 5.2%.

As for `CCOCCCNS(=O)(=O)Cc1ccccc1`, the activation is -16.2%.

In the case of `O=C(Nc1ccc(Oc2ccccc2)cc1)c1ccco1`, the activation is 22.9%.

On to `O=C(CN1C(=O)C2C3C=CC(C3)C2C1=O)NCCc1ccccc1Cl` (centres undefined), for which the activation was 0.8%.

As to `CCCCOc1ccc(NC(=O)CSCC(=O)OCC)cc1`, the activation is -11.3%.

Consider `O=C(Nc1cccc(Cl)c1)OCc1ccccn1`, for which the activation is 69.9% (active).

On to `O=C(COC(=O)C12CC3CC(CC(C3)C1)C2)NCc1ccco1`, for which the activation was -21.1%.

With `Cn1c(SCC(=O)OC2CCCCC2)nnc1-c1ccc(S(=O)(=O)N2CCCC2)cc1`, the activation was -7.4%.

On to `COc1ccc(NC(=O)c2ccc(OC)cc2)cc1`, for which the activation was 25.7%.

Take `N#C/C(=C1\CCCN1)c1nc(-c2ccccc2)cs1`: the activation is 6.4%.

With `CC(C)C(=O)Nc1cccc(C(=O)Nc2ccc3c(c2)OCO3)c1`, the activation is 31.6%.

Turning to `COc1cc(OC)c(C(=O)Nc2ccc(N(C)C)cc2)cc1OC`, the activation is 58.1% (active).

Take `c1ccc2[nH]c(-c3nc4ccccc4[nH]3)nc2c1`: the activation was 14.8%.

For the compound `O=c1[nH][nH]c(=O)c2cc(N3CCCC3)ccc12`, the activation is 1.1%.

In the case of `O=C(NCCCN1CCCCCC1)c1ccc(N2CCCC2=O)cc1`, the activation was -16.9%.

Take `CCN(CC)S(=O)(=O)c1cccc(C(=O)Nc2ccccc2)c1`: the activation was 2.7%.

For the compound `CCOc1ccccc1NC(=O)Nc1cc(OC)ccc1OC`, the activation is -19.1%.

`CN(c1ccc(C(=O)NCCC2=CCCCC2)cc1)S(C)(=O)=O`: the activation was 63% (active).

With `CC(C)CC(=O)N=C1SC2CS(=O)(=O)CC2N1CCc1ccccc1` (centres undefined), the activation was -3.3%.

For `CC(=O)c1c(N)n(C)c(=O)n(C)c1=O`, the activation was -5.2%.

Take `O=C(O)CSCc1nc2ccccc2s1`: the activation was 18.2%.

For `CCN1C(=O)c2cccc3c(N)ccc1c23`, the activation is -26%.

With `COc1ccc(N2C(=O)C3CCCN3C2c2cccc(OC)c2)cc1` (centres undefined), the activation was -2.9%.

Turning to `COc1ccc(OCCCON2C(=O)c3ccccc3C2=O)cc1`, the activation is -11.1%.

As to `Oc1ccc(-c2csc(Nc3cccnc3)n2)cc1`, the activation was 5.9%.

Regarding `Cc1cc(Cl)c(S(=O)(=O)NCCC(=O)O)cc1OCC(N)=O`, the activation is -22.1%.

As to `CC(C)C(c1nnnn1CCc1ccccc1)N1CCN(C(=O)c2ccco2)CC1` (centres undefined), the activation is -9%.

Take `Cc1ccc(NC(=O)CN2CCC3(O)CCCCC3C2c2ccc3c(c2)OCO3)c(C)c1` (centres undefined): the activation is 11.9%.

Turning to `COc1ccc(-n2c(SC)nc(O)cc2=O)cc1`, the activation is -8.4%.

Regarding `O=C(O)C1CCCCC1C(=O)Nc1ccc(Cl)cc1` (centres undefined), the activation was -6.2%.

As to `CC(=O)Nc1cccc(-c2cnc3ccccc3n2)c1`, the activation was 72.9% (active).

Regarding `CC(C)OC(=O)c1sc2nc3c(cc2c1N)C(=O)CCC3`, the activation is 47.6%.

Turning to `Cc1ccccc1-c1nnn(CC(=O)c2ccc(S(=O)(=O)N3CCCC3)cc2)n1`, the activation was -9.2%.

For `CCn1cc(NC(=O)Nc2ccc(OC)c(OC)c2)c(C(N)=O)n1`, the activation was 4.9%.

As to `O=C(Cn1nnc(-c2ccccc2)n1)NCc1ccccc1`, the activation was -3.8%.

Consider `COc1ccc(-c2noc(-c3cccc(OC)c3OC)n2)cc1OC`, for which the activation was 89.8% (active).

Consider `Cc1ccc2c(c1)N(C(=O)CCC(=O)N1CCc3ccccc3C1)CCO2`, for which the activation was 0.5%.

As for `O=C(Nc1nncs1)c1ccccc1NS(=O)(=O)c1cccs1`, the activation is 2.5%.

Turning to `COC(=O)C1=C(C)Nc2ncnn2C1c1ccco1` (centres undefined), the activation is -4.4%.

Consider `Nc1c(C(=O)NCc2ccccc2)nnn1Cc1cccc(Cl)c1`, for which the activation was 9.8%.

Take `CCCC(=O)N=c1sc2cccc(F)c2n1C`: the activation was 5.7%.

As to `COC(=O)c1sc(NC(=O)c2ccc(OC)cc2OC)nc1C`, the activation was -38.1%.

For the compound `CCc1ccc(N2CC(C(=O)NC3=NCCS3)CC2=O)cc1` (centres undefined), the activation was -23.3%.

Take `CC1CCc2sc3nc(N4CCN(CCO)CC4)n4ncnc4c3c2C1` (centres undefined): the activation was 12.3%.

Regarding `CCn1cc(C(=O)NCC2CCCO2)c(=O)c2cc(S(=O)(=O)N3CCCCC3)ccc21` (centres undefined), the activation was -5.2%.

Regarding `Cc1cc(O)ccc1-c1cnc2ccccc2n1`, the activation was 30.5%.

In the case of `CCC(=O)NC(=Nc1nc2ccccc2s1)NC(=O)CC`, the activation is 48.7% (active).

Take `Cn1nnc(NC(=O)CSc2ncn[nH]2)n1`: the activation is -7.4%.

In the case of `Cc1cccc(-n2ncc3c(N4CCc5ccccc54)ncnc32)c1`, the activation is 2%.

`Clc1ccc(Nc2nc(-c3cccs3)cs2)nc1`: the activation was 41.7%.

`Cc1ccc(-c2noc(CN3CCN(Cc4ccccc4)CC3)n2)cc1`: the activation is -1.1%.

For the compound `O=C(NC12CC3CC(CC(C3)C1)C2)N1CCCC(CO)C1` (centres undefined), the activation is -9.5%.

Turning to `C=CCn1c(=S)[nH]c2nc3c(cc2c1=O)COC(C)(C)C3`, the activation was -9.2%.

Turning to `Cn1c(=O)n(C)c2cc(C(=O)Nc3ccc4c(c3)OCO4)ccc21`, the activation is 19.1%.

With `COc1ccc(OC)c2c1sc(=NC(=O)CN1C(=O)CCC1=O)n2C`, the activation is -2.8%.

In the case of `Cc1ccc(Cc2nc(-c3cccc(C)c3)no2)cc1`, the activation was 51.5% (active).

As to `COCc1nnc(NC(=O)CS(=O)(=O)Cc2ccccc2)s1`, the activation is -0.8%.

In the case of `Cc1cccc(-c2noc(-c3ccc(F)cc3)n2)c1`, the activation was 31%.

Regarding `O=C(NCc1cn2ccsc2n1)Nc1cccc(Cl)c1`, the activation is 45.8%.

Take `Oc1ccc(Cl)cc1/C=N/c1nc2ccccc2[nH]1`: the activation is 51.7% (active).

For `CN(C)CCSc1nc(N)c2c3c(sc2n1)COC(C)(C)C3`, the activation was 10.3%.

As to `O=S(=O)(NCc1ccccn1)c1ccc(Br)s1`, the activation was -0.5%.

In the case of `COc1cc(N=Cc2c(O)[nH]c3ccccc23)cc(OC)c1OC`, the activation was -15.8%.

Consider `COc1ccc(OC)c(N=Cc2c(O)[nH]c3ccccc23)c1`, for which the activation was -14.1%.

As for `COc1ccc(Nc2oc(-c3ccccc3Cl)nc2C#N)cc1`, the activation was 98.6% (active).

Turning to `c1ccc2c(c1)OCC(CNc1ncnc3nc[nH]c13)O2` (centres undefined), the activation is 20.1%.

On to `O=C(CSCc1cccs1)N1CCCC1`, for which the activation was 22.9%.
